Test results reported in PubChem BioAssay (NCI).
Compounds without any hit were thinned out: in the full panel of roughly 83,000, 20% have a hit.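 Results are percent growth after 48 hours of single-concentration exposure. 100 means growth as in untreated cells, lower positive values show inhibition; negative values down to -100 show cell death.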 Active and inactive are the calls of the source. The calls were made as follows: active = growth percent below 10; inactive = the rest.

Assays:
Assay in all cases: NCI-60 one-dose screen, 48 h (100 = growth as untreated, 0 = no growth, -100 = all killed)
Details in all cases: 10 µM unless noted
HT29 colon = system: HT29 colon
SNB-75 CNS = system: SNB-75 CNS
SNB-19 CNS = system: SNB-19 CNS
U251 CNS = system: U251 CNS
PC-3 prostate = system: PC-3 prostate
SK-MEL-5 melanoma = system: SK-MEL-5 melanoma
LOX IMVI melanoma = system: LOX IMVI melanoma
SK-MEL-28 melanoma = system: SK-MEL-28 melanoma
SK-MEL-2 melanoma = system: SK-MEL-2 melanoma
UACC-62 melanoma = system: UACC-62 melanoma

Measured: growth

CSc1ccc2c(c1)N(CCC1CCCCN1C)c1ccccc1S2 (stereo unspecified)
inactive: HT29 colon 21.6% | SNB-75 CNS 34.5% | SNB-19 CNS 75.3% | U251 CNS 34.3% | PC-3 prostate 34.1% | SK-MEL-5 melanoma 23.7% | LOX IMVI melanoma 23.5% | SK-MEL-28 melanoma 81.7% | SK-MEL-2 melanoma 88.6%

Nc1ccc2c3c(cccc13)-c1ccccc1-2
inactive: HT29 colon 108% | SNB-75 CNS 74.2% | SNB-19 CNS 97.7% | U251 CNS 94.9% | PC-3 prostate 73% | SK-MEL-5 melanoma 98.4% | UACC-62 melanoma 84.7% | SK-MEL-28 melanoma 110% | SK-MEL-2 melanoma 105%

O=[N+]([O-])c1cnc(Sc2ccncn2)c([N+](=O)[O-])c1
inactive: HT29 colon 76.5% | SNB-75 CNS 95.2% | SNB-19 CNS 102% | U251 CNS 100% | PC-3 prostate 96.3% | SK-MEL-5 melanoma 92% | LOX IMVI melanoma 96.8% | SK-MEL-28 melanoma 98.3% | SK-MEL-2 melanoma 110%

Cc1cc(CC(=O)O)n(C)c1C(=O)c1ccc(Cl)cc1
inactive: HT29 colon 109% | SNB-75 CNS 121% | SNB-19 CNS 108% | U251 CNS 99.5% | PC-3 prostate 99.5% | SK-MEL-5 melanoma 98.7% | LOX IMVI melanoma 97.9% | SK-MEL-28 melanoma 122% | SK-MEL-2 melanoma 115%

O=C(/C(=C/c1cccc([N+](=O)[O-])c1)c1ccccc1)c1ccccc1
inactive: HT29 colon 52.7% | SNB-75 CNS 56.8% | SNB-19 CNS 77% | U251 CNS 56.3% | PC-3 prostate 64% | SK-MEL-5 melanoma 41.5% | LOX IMVI melanoma 10.7% | SK-MEL-28 melanoma 92.8% | SK-MEL-2 melanoma 28.8%

O=C(C(=O)N1CCCCC1)c1ccc(OC2OC(CO)C(O)C(O)C2O)cc1 (stereo unspecified)
inactive: HT29 colon 100% | SNB-75 CNS 91.9% | SNB-19 CNS 96.8% | U251 CNS 96.4% | PC-3 prostate 97.3% | SK-MEL-5 melanoma 105% | UACC-62 melanoma 97.9% | SK-MEL-28 melanoma 104% | SK-MEL-2 melanoma 99.4%

COc1ccc2c(c1)nc(N)c1c3ccccc3cn21
inactive: HT29 colon 73.8% | SNB-75 CNS 67.6% | SNB-19 CNS 83.4% | U251 CNS 72.8% | PC-3 prostate 84% | SK-MEL-5 melanoma 50.8% | UACC-62 melanoma 58.7% | SK-MEL-28 melanoma 78.8% | SK-MEL-2 melanoma 83.8%

O=C(Nc1nc(-c2ccccc2)cs1)c1cc(O)c(O)c(O)c1
inactive: HT29 colon 80.8% | SNB-75 CNS 33.1% | SNB-19 CNS 41.5% | U251 CNS 32.1% | PC-3 prostate 58.8% | SK-MEL-5 melanoma 44.1% | LOX IMVI melanoma 40.2% | SK-MEL-28 melanoma 76.8% | SK-MEL-2 melanoma 56.8%

N#Cc1cnc2cc(OC[C@H](O)CO)c(NC(=O)CC3CSSC3)cc2c1Nc1ccc(OCc2cccc(F)c2)c(Cl)c1
active: HT29 colon -77.8% | SNB-75 CNS -92.3% | SNB-19 CNS -64.6% | U251 CNS -69.2% | PC-3 prostate -100% | SK-MEL-5 melanoma -95.9% | LOX IMVI melanoma -86.3% | SK-MEL-28 melanoma -84.6% | SK-MEL-2 melanoma -70.6%

Fc1ccc(-c2nc(Nc3ccc(-c4nc5ccccc5[nH]4)cc3)nc(N3CCOCC3)n2)cc1
active: HT29 colon -78.6% | SNB-75 CNS -92.6% | SNB-19 CNS -81.2% | U251 CNS -93% | PC-3 prostate -93.5% | SK-MEL-5 melanoma -97.6% | LOX IMVI melanoma -93% | SK-MEL-28 melanoma -84.7% | SK-MEL-2 melanoma -71.3%

NNC(=O)C1CC2c3ccccc3C1c1ccccc12 (stereo unspecified)
inactive: HT29 colon 104% | SNB-75 CNS 90.8% | SNB-19 CNS 107% | U251 CNS 110% | PC-3 prostate 98.5% | SK-MEL-5 melanoma 110% | UACC-62 melanoma 97.1% | SK-MEL-28 melanoma 108% | SK-MEL-2 melanoma 109%

COc1cc(/C=C/C(=O)c2c(-c3ccc(F)cc3)nc3sc(C)nn23)cc(OC)c1OC
active: HT29 colon 6.07% | LOX IMVI melanoma -19.7% | SK-MEL-2 melanoma -26.5%
inactive: SNB-75 CNS 10.2% | SNB-19 CNS 84.9% | U251 CNS 21.3% | PC-3 prostate 59.9% | SK-MEL-5 melanoma 27.1% | SK-MEL-28 melanoma 65.7%

COc1cc2c(-c3nc4cc(Cl)c(F)cc4s3)cc(=O)oc2c(C)c1OC
inactive: SNB-19 CNS 34.7% | PC-3 prostate 19.2%
active: HT29 colon -80% | SNB-75 CNS -90.3% | U251 CNS -92.3% | SK-MEL-5 melanoma -84.2% | LOX IMVI melanoma -73.5% | SK-MEL-28 melanoma -28.6% | SK-MEL-2 melanoma -82.2%

O=C(C(=O)N1CCOCC1)c1ccc(OC2OC(CO)C(O)C(O)C2O)cc1 (stereo unspecified)
inactive: HT29 colon 100% | SNB-75 CNS 89.5% | SNB-19 CNS 102% | U251 CNS 105% | PC-3 prostate 110% | SK-MEL-5 melanoma 108% | UACC-62 melanoma 103% | SK-MEL-28 melanoma 105% | SK-MEL-2 melanoma 96.2%

O=C(/C=C/c1ccc(Cl)cc1)c1ccccc1
inactive: HT29 colon 93.8% | SNB-75 CNS 109% | SNB-19 CNS 101% | U251 CNS 88.2% | PC-3 prostate 97% | SK-MEL-5 melanoma 93% | LOX IMVI melanoma 81.1% | SK-MEL-28 melanoma 113% | SK-MEL-2 melanoma 102%

CC1SC(c2c(Cl)cccc2Cl)N(NC(=O)c2[nH]c3ccc(F)cc3c2-c2ccccc2)C1=O (stereo unspecified)
inactive: HT29 colon 34.8% | SNB-19 CNS 37.4% | U251 CNS 10.7% | PC-3 prostate 32.2% | SK-MEL-5 melanoma 54.6% | UACC-62 melanoma 74.8% | SK-MEL-28 melanoma 71.2% | SK-MEL-2 melanoma 72%
active: SNB-75 CNS -53%

Cn1c(=O)c2c(nc(Br)n2CCC(=O)Nc2ccc(F)cc2)n(C)c1=O
inactive: HT29 colon 96.3% | SNB-75 CNS 89.1% | SNB-19 CNS 103% | U251 CNS 96.7% | PC-3 prostate 95.9% | SK-MEL-5 melanoma 111% | LOX IMVI melanoma 89.9% | SK-MEL-28 melanoma 112% | SK-MEL-2 melanoma 100%

CC(=O)O[C@H]1C(=O)[C@@]2(C)C([C@H](OC(=O)c3ccccc3)[C@]3(O)C[C@H](OC(=O)[C@H](O)[C@@H](NC(=O)c4ccccc4)c4ccccc4)C(C)=C1C3(C)C)[C@]1(OC(C)=O)CO[C@@H]1C[C@@H]2O (stereo partly specified)
active: HT29 colon 3.07% | SNB-75 CNS -19% | SK-MEL-2 melanoma -5.52%
inactive: SNB-19 CNS 36.2% | U251 CNS 13.5% | PC-3 prostate 19.7% | UACC-62 melanoma 42.5% | LOX IMVI melanoma 44.3% | SK-MEL-28 melanoma 57.5%

CCOc1cc(C(C)(C)C)ccc1C1=N[C@H](c2ccc(Cl)cc2)[C@H](c2ccc(Cl)cc2)N1C(=O)N1CCN(CC#Cc2cccc3c2CN([C@@H]2CCC(=O)NC2=O)C3=O)CC1
active: PC-3 prostate 0.359%
inactive: HT29 colon 12.6% | SNB-75 CNS 23% | SNB-19 CNS 45% | U251 CNS 65.8% | UACC-62 melanoma 24.3% | LOX IMVI melanoma 31.8% | SK-MEL-28 melanoma 53.4% | SK-MEL-2 melanoma 44.9%

COc1c(C)c2c(c(O)c1C/C=C(\C)CCC(=O)OCCN1CCOCC1)C(=O)OC2
active: HT29 colon 1.17%
inactive: SNB-75 CNS 49.1% | SNB-19 CNS 28% | U251 CNS 14.7% | PC-3 prostate 23.2% | UACC-62 melanoma 23.6% | LOX IMVI melanoma 18.4% | SK-MEL-28 melanoma 35.8% | SK-MEL-2 melanoma 25.7%

NS(=O)(=O)c1ccc(NC2=C(Cl)C(=O)c3ccccc3C2=O)cc1
inactive: HT29 colon 105% | SNB-75 CNS 136% | SNB-19 CNS 101% | U251 CNS 97.5% | PC-3 prostate 70.1% | UACC-62 melanoma 96.2% | LOX IMVI melanoma 53.7% | SK-MEL-28 melanoma 124% | SK-MEL-2 melanoma 102%

C=CC1=C(C(=O)O)N2C(=O)[C@@H](NC(=O)/C(=N\O)c3csc(N)n3)[C@H]2SC1 (stereo in doubt)
inactive: HT29 colon 104% | SNB-75 CNS 92.4% | SNB-19 CNS 114% | U251 CNS 92.1% | PC-3 prostate 95.3% | UACC-62 melanoma 114% | LOX IMVI melanoma 88.1% | SK-MEL-28 melanoma 111% | SK-MEL-2 melanoma 122%

COc1cccc(/C=C2\COc3ccc(O)c(O)c3C2=O)c1OC
active: UACC-62 melanoma 8.54% | LOX IMVI melanoma -72.6%
inactive: HT29 colon 21.6% | SNB-75 CNS 21.8% | SNB-19 CNS 31.6% | U251 CNS 10.9% | PC-3 prostate 19.5% | SK-MEL-28 melanoma 47% | SK-MEL-2 melanoma 97.3%

CC(C)c1nc(N(C)S(C)(=O)=O)nc(-c2ccc(F)cc2)c1/C=C/[C@@H](O)C[C@@H](O)CC(=O)O
inactive: HT29 colon 104% | SNB-75 CNS 107% | SNB-19 CNS 115% | U251 CNS 61.7% | PC-3 prostate 69.3% | UACC-62 melanoma 102% | LOX IMVI melanoma 81.3% | SK-MEL-28 melanoma 107% | SK-MEL-2 melanoma 97.8%

Oc1ccccc1/C=N\Nc1ccccc1
active: UACC-62 melanoma -5.08%
inactive: HT29 colon 95.9% | SNB-75 CNS 71.9% | SNB-19 CNS 86% | U251 CNS 75.9% | PC-3 prostate 36.3% | LOX IMVI melanoma 53% | SK-MEL-28 melanoma 102% | SK-MEL-2 melanoma 92.1%

N#Cc1cccc(/C=C(/C(=O)c2ccccc2)c2ccccc2)c1
inactive: HT29 colon 70.1% | SNB-75 CNS 69.4% | SNB-19 CNS 83% | U251 CNS 60.1% | PC-3 prostate 66.5% | SK-MEL-5 melanoma 49.3% | SK-MEL-28 melanoma 100% | SK-MEL-2 melanoma 34.5%

CCOc1cccc(C2CC(=O)Nc3cc4c(cc32)OCO4)c1 (stereo unspecified)
inactive: HT29 colon 89.1% | SNB-75 CNS 104% | SNB-19 CNS 100% | U251 CNS 85.1% | PC-3 prostate 81.7% | UACC-62 melanoma 90.9% | LOX IMVI melanoma 93.8% | SK-MEL-28 melanoma 99.9% | SK-MEL-2 melanoma 83.1%

Clc1cc(Cl)c(OCC#CI)cc1Cl
inactive: HT29 colon 10.4% | SNB-75 CNS 87.6% | SNB-19 CNS 108% | U251 CNS 78.9% | PC-3 prostate 75.6% | UACC-62 melanoma 62.8% | SK-MEL-28 melanoma 17.2% | SK-MEL-2 melanoma 75.8%
active: LOX IMVI melanoma -56%
